Reference: PubChem BioAssay (NCI)
About 79,000 compounds went through this panel and 15% of them were active in at least one assay; those are over-represented in the sample as a whole. Calls of active or inactive are those of the source. Cut-off read from the data, not from the text of the source: active = growth inhibition above about 70%; inactive = the rest.

Key:
[1] = NCI Yeast Anticancer Drug Screen. Data for the rad52 strain (AID 147);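 note: 0% = growth of vehicle-treated control cultures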; conditions: S. cerevisiae rad52 mutant growth inhibition, stronger effect = higher value
Method in brief: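 Vehicle-treated cultures served as the reference for growth inhibition of compound-exposed yeast bearing a DNA repair mutation.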

[2] = NCI Yeast Anticancer Drug Screen. Data for the wt1 strain (AID 149);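 note: 0% = growth of vehicle-treated wt1 cultures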; conditions: S. cerevisiae wt1 strain (SPY 50644) growth inhibition, stronger effect = higher value
Method in brief: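 wt1 strain grown with compound or vehicle; inhibition taken from the growth difference.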

[3] = NCI Yeast Anticancer Drug Screen. Data for the rad50EPP+ strain (AID 151);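 note: 0% = growth of vehicle-treated control cultures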; conditions: S. cerevisiae rad50 mutant strain, stronger effect = higher value
Method in brief: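 In this screen, rad50EPP+ yeast were exposed to compounds. Growth inhibition was scored against vehicle-treated controls.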

[4] = NCI Yeast Anticancer Drug Screen. Data for the mgt1 strain (AID 153); conditions: S. cerevisiae mgt1 mutant growth inhibition, stronger effect = higher value
Method in brief: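 mgt1 strain exposed; growth vs vehicle control recorded as inhibition.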

[5] = NCI Yeast Anticancer Drug Screen. Data for the rad50 strain (AID 155);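 note: 0% = growth of vehicle-only cultures of the same strain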; conditions: S. cerevisiae rad50 strain growth inhibition, stronger effect = higher value
Method in brief: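 DNA repair mutant yeast, compound exposure, growth read-out; inhibition is taken relative to vehicle.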

[6] = NCI Yeast Anticancer Drug Screen. Data for the mec2-1 strain (AID 157); conditions: S. cerevisiae mec2-1 strain, stronger effect = higher value
Method in brief: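 Vehicle-treated cultures served as reference for growth inhibition of compound-exposed mec2-1 yeast.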

[7] = NCI Yeast Anticancer Drug Screen. Data for the rad14 strain (AID 159);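 note: 0% = growth of vehicle-treated control cultures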; conditions: S. cerevisiae rad14 strain growth inhibition, stronger effect = higher value
Method in brief: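 DNA repair-defective yeast, compound-exposed; % growth inhibition derived by comparison with vehicle-treated controls.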

[8] = NCI Yeast Anticancer Drug Screen. Data for the sgs1 mgt1 strain (AID 161);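 note: 0% = growth of cultures given vehicle only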; conditions: S. cerevisiae sgs1 mgt1 strain, stronger effect = higher value
Method in brief: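 Mutant yeast exposed to compound; growth scored against vehicle-only wells.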

[9] = NCI Yeast Anticancer Drug Screen. Data for the CLN2oe strain (AID 163);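 note: 0% = growth of vehicle-only control cultures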; conditions: S. cerevisiae CLN2oe strain, stronger effect = higher value
Method in brief: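 Inhibition relative to vehicle-treated yeast is reported. Cells: strain with genetic alteration in cell-cycle control, grown with compound.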

[10] = NCI Yeast Anticancer Drug Screen. Data for the cln2 rad14 strain (AID 165);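 note: 0% = growth equal to vehicle treated cultures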; conditions: S. cerevisiae cln2 rad14 strain, stronger effect = higher value
Method in brief: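 Each compound was tested on cln2 rad14 yeast. Inhibition of growth was calculated against vehicle-exposed controls.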

[11] = NCI Yeast Anticancer Drug Screen. Data for the bub3 strain (AID 167); conditions: S. cerevisiae bub3 mutant strain, stronger effect = higher value
Method in brief: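 In this screen, a yeast mutant lacking normal mitotic checkpoint function is challenged with compound. Relative growth versus vehicle gives the inhibition value.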

[12] = NCI Yeast Anticancer Drug Screen. Data for the wt2 strain (AID 169);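 note: 0% = growth of vehicle-treated yeast cultures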; conditions: S. cerevisiae wt2 strain growth inhibition, stronger effect = higher value
Method in brief: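 Inhibition of yeast growth was determined after compound treatment, normalised to controls receiving only vehicle.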

[13] = NCI Yeast Anticancer Drug Screen. Data for the sgs1 strain (AID 173);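 note: 0% = growth of vehicle-only control cultures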; conditions: S. cerevisiae sgs1 mutant, stronger effect = higher value
Method in brief: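 Screen format: yeast with repair or checkpoint alterations, compound exposure, growth read relative to vehicle.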

[14] = NCI Yeast Anticancer Drug Screen. Data for the mlh1 rad18 strain (AID 175); conditions: S. cerevisiae mlh1 rad18 strain growth inhibition, stronger effect = higher value
Method in brief: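 Vehicle-treated cultures served as the reference for growth inhibition in a yeast strain carrying DNA damage repair alterations exposed to each compound.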

[15] = NCI Yeast Anticancer Drug Screen. Data for the rad18 strain (AID 177); conditions: S. cerevisiae rad18 mutant growth inhibition, stronger effect = higher value
Method in brief: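 Test articles were incubated with altered yeast defective in DNA damage repair. Results are given as inhibition of growth versus vehicle.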

[16] = at 5.0 µM (retest, dose inferred, filed as 0.5)
[17] = at 50.0 µM (retest, dose inferred, filed as 5.0)

Measured: growth inhibition

COc1cc([N+](=O)[O-])c2ncccc2c1Br
inactive: [1]; at 1.2 µM 41% | [1]; at 3.7 µM 41% | [1]; at 11.0 µM 47% | [1]; at 33.0 µM 44% | [1]; at 100.0 µM 42% | [2]; at 1.2 µM -1% | [2]; at 3.7 µM -7% | [2]; at 11.0 µM 5% | [2]; at 33.0 µM -2% | [2]; at 100.0 µM -3% | [3]; at 1.2 µM 11% | [3]; at 3.7 µM 16% | [3]; at 11.0 µM 29% | [3]; at 33.0 µM 36% | [3]; at 100.0 µM 24% | [4]; at 1.2 µM -2% | [4]; at 3.7 µM -6% | [4]; at 11.0 µM -1% | [4]; at 33.0 µM -4% | [4]; at 100.0 µM -4% | [5]; at 1.2 µM 15% | [5]; at 3.7 µM 12% | [5]; [16] 14% | [5]; at 11.0 µM 25% | [5]; at 33.0 µM 33% | [5]; [17] 32% | [5]; at 50.0 µM 32.9% | [5]; at 100.0 µM 20% | [6]; at 1.2 µM 2% | [6]; at 3.7 µM 2% | [6]; [16] 2% | [6]; at 11.0 µM 5% | [6]; at 33.0 µM -1% | [6]; [17] 16% | [6]; at 50.0 µM 9.05% | [6]; at 100.0 µM 2% | [7]; at 1.2 µM 35% | [7]; at 3.7 µM 51% | [7]; at 11.0 µM 67% | [7]; at 33.0 µM 49% | [7]; at 100.0 µM 55% | [8]; [16] 26% | [8]; [17] 41% | [8]; at 50.0 µM 25.1% | [9]; at 1.2 µM -11% | [9]; at 3.7 µM -7% | [9]; at 11.0 µM -11% | [9]; at 33.0 µM -11% | [9]; at 100.0 µM -11% | [10]; [16] 22% | [10]; [17] 57% | [11]; at 1.2 µM -15% | [11]; at 3.7 µM -14% | [11]; [16] -4% | [11]; at 11.0 µM -16% | [11]; at 33.0 µM -18% | [11]; [17] -3% | [11]; at 50.0 µM -3.7% | [11]; at 100.0 µM -18% | [12]; at 1.2 µM -12% | [12]; at 3.7 µM 0% | [12]; at 11.0 µM 5% | [12]; at 33.0 µM 4% | [12]; at 100.0 µM 9% | [13]; at 1.2 µM 41% | [13]; at 3.7 µM 32% | [13]; at 11.0 µM 42% | [13]; at 33.0 µM 42% | [13]; at 100.0 µM 38% | [14]; [16] 53% | [14]; at 50.0 µM 29.3%
active: [10]; at 50.0 µM 81.8% | [14]; [17] 77% | [15]; at 1.2 µM 91% | [15]; at 3.7 µM 93% | [15]; at 11.0 µM 93% | [15]; at 33.0 µM 93% | [15]; at 100.0 µM 91%

COC(=O)C(Cc1c[nH]c2ccccc12)N1CN(C)c2ccccc2C1=O (stereo unspecified)
inactive: [1]; at 1.2 µM 7% | [1]; at 3.7 µM 2% | [1]; at 11.0 µM 0% | [1]; at 33.0 µM 3% | [2]; at 1.2 µM 7% | [2]; at 3.7 µM -3% | [2]; at 11.0 µM -4% | [2]; at 33.0 µM -4% | [2]; at 100.0 µM 60% | [3]; at 1.2 µM 9% | [3]; at 3.7 µM 0% | [3]; at 11.0 µM -3% | [3]; at 33.0 µM 1% | [3]; at 100.0 µM 16% | [4]; at 1.2 µM 49% | [4]; at 3.7 µM -1% | [4]; at 11.0 µM -1% | [4]; at 33.0 µM 5% | [5]; at 1.2 µM 7% | [5]; at 3.7 µM 2% | [5]; [16] 11% | [5]; at 11.0 µM 6% | [5]; at 33.0 µM 2% | [5]; [17] 37% | [5]; at 50.0 µM 57.9% | [6]; at 1.2 µM 5% | [6]; at 3.7 µM -1% | [6]; [16] -17% | [6]; at 11.0 µM -2% | [6]; at 33.0 µM 5% | [6]; [17] 11% | [6]; at 50.0 µM 50.5% | [7]; at 1.2 µM 6% | [7]; at 3.7 µM -9% | [7]; at 11.0 µM -5% | [7]; at 33.0 µM -13% | [8]; [16] -2% | [8]; [17] 60% | [9]; at 1.2 µM 4% | [9]; at 3.7 µM 1% | [9]; at 11.0 µM 3% | [9]; at 33.0 µM 7% | [10]; [16] -4% | [10]; [17] 54% | [11]; at 1.2 µM -6% | [11]; at 3.7 µM -1% | [11]; [16] 13% | [11]; at 11.0 µM 11% | [11]; at 33.0 µM 0% | [11]; [17] 44% | [11]; at 50.0 µM 40.4% | [12]; at 1.2 µM 8% | [12]; at 3.7 µM -2% | [12]; at 11.0 µM -4% | [12]; at 33.0 µM 0% | [13]; at 1.2 µM 3% | [13]; at 3.7 µM 2% | [13]; at 11.0 µM 1% | [13]; at 33.0 µM 8% | [14]; [16] -9% | [15]; at 1.2 µM -8% | [15]; at 3.7 µM -3% | [15]; at 11.0 µM 3% | [15]; at 33.0 µM 18%
active: [1]; at 100.0 µM 99% | [4]; at 100.0 µM 99% | [5]; at 100.0 µM 99% | [6]; at 100.0 µM 99% | [7]; at 100.0 µM 99% | [8]; at 50.0 µM 97.8% | [9]; at 100.0 µM 99% | [10]; at 50.0 µM 70.5% | [11]; at 100.0 µM 99% | [12]; at 100.0 µM 99% | [13]; at 100.0 µM 99% | [14]; [17] 75% | [14]; at 50.0 µM 95.8% | [15]; at 100.0 µM 99%
